Measured values taken from PubChem BioAssay.

Target: PEG-3 (UniProt Q6IN02)
Experiment: inhibition of PEG-3 promoter-driven reporter – cell-based, HeLa, luciferase, CREF/GAPDH counter-screen panel, dose response (AID 624167)
Conditions: CREF/GAPDH counter-screens; HeLa PEG-Prom luciferase reporter, overnight, run 1, dose range 1, at 100 µM (top of the series) unless noted

Chain of PEG-3 (Q6IN02 whole entry, looked up): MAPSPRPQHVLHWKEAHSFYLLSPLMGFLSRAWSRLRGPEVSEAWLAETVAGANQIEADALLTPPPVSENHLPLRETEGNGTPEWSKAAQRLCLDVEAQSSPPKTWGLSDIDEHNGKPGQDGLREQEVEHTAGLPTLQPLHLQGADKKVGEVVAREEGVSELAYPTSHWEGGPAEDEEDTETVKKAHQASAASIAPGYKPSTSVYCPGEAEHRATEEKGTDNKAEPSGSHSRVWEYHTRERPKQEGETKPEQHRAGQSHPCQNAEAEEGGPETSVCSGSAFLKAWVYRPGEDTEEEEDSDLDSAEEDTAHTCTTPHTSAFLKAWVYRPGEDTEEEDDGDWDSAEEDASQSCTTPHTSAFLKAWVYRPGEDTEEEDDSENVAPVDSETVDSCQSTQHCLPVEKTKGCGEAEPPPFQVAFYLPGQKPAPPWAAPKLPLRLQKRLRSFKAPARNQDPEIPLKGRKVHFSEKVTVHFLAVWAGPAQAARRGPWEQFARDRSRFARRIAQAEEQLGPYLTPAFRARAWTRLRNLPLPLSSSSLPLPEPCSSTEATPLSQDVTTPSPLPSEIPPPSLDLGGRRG

Row | Compound | inhibition [%]
1 | Cc1ccc(C(=O)NCCc2cccs2)cc1 | 92.3
2 | CCOC(=O)c1c(C)[nH]c(C(=O)OCC(=O)Nc2sccc2C(N)=O)c1C | 76.2
3 | CC(C)(C)C(=O)Nc1cc2nn(-c3ccccc3)nc2cc1Cl | 92.3
4 | CN1OC[C@@H]2CN[C@H](c3ccc(-c4cc5ccccc5o4)cc3)C[C@@H]21 | 98
5 | Cc1cc(C(=O)COC(=O)c2ccccc2Br)c(C)n1CC1CCCO1 (stereo not given) | 95.8
6 | CCCCCCCCCCCCCCCC(O)C[N+](C)(C)CCO (stereo not given) | 102
7 | Cc1cc2sc3ccc(C#CC4(O)CCCCC4)cc3c(=O)c2cc1C | 84.2
8 | COCCn1c(C)cc(C(=O)COC(=O)c2ccccc2Br)c1C | 95.9
9 | CC1(C)Oc2cc3oc(-c4cc(O)cc(O)c4)cc3cc2CC1O (stereo not given) | 93.6
10 | Nc1nc(CCl)nc(Nc2cccc3ccccc23)n1 | 102
11 | CCCC(=O)N1CCCC(c2cc(C(=O)Nc3ccccc3)no2)C1 (stereo not given) | 85.5
12 | COCCn1c(C)cc(C2=NNC(=NC3CC3)SC2)c1C | 99.2
13 | COC(=O)c1c(NC(=O)c2ccc([N+](=O)[O-])o2)sc2c1CCN(C(C)C)C2 | 95
14 | CCn1c(C)cc(C(=O)COC(=O)c2ccccc2[N+](=O)[O-])c1C | 99
15 | O=C(NC1CCCCC1)C(c1cccnc1)N(C(=O)CCl)c1cccc(Cl)c1 (stereo not given) | 97.7
16 | Cc1ccc2sc(N(CCCN(C)C)C(=O)c3ccc(S(=O)(=O)N4CCc5ccccc5C4)cc3)nc2c1C | 82.2
17 | O=C(CCl)N1N=C(c2ccco2)CC1c1cccs1 (stereo not given) | 101
18 | N/C(=N\OC(=O)c1ccccc1)C(C(=O)NOC(=O)c1ccccc1)C1CCCCC1 (stereo not given) | 98.8
19 | O=C(CCl)Nc1cccc(-c2cnc3ccccc3n2)c1 | 101
20 | CCOc1cccc2sc(N(CCCN(C)C)C(=O)c3ccc(S(=O)(=O)N(C)Cc4ccccc4)cc3)nc12 | 99.3
21 | COc1ccccc1N(C(=O)CCl)c1cn(C(C)=O)c2ccccc12 | 98.1

Target: PEG-3 (UniProt Q6IN02)
Experiment: as above
Conditions: CREF/GAPDH counter-screens; HeLa PEG-Prom luciferase reporter, overnight, run 2, dose range 1, at 100 µM (top of the series) unless noted

Row | Compound | inhibition [%]
22 | Cc1ccc(C(=O)NCCc2cccs2)cc1 | 49.8
23 | CCOC(=O)c1c(C)[nH]c(C(=O)OCC(=O)Nc2sccc2C(N)=O)c1C | 101
24 | CC(C)(C)C(=O)Nc1cc2nn(-c3ccccc3)nc2cc1Cl | 90.1
25 | CN1OC[C@@H]2CN[C@H](c3ccc(-c4cc5ccccc5o4)cc3)C[C@@H]21 | 101
26 | Cc1cc(C(=O)COC(=O)c2ccccc2Br)c(C)n1CC1CCCO1 (stereo not given) | 85.4
27 | CCCCCCCCCCCCCCCC(O)C[N+](C)(C)CCO (stereo not given) | 98.9
28 | Cc1cc2sc3ccc(C#CC4(O)CCCCC4)cc3c(=O)c2cc1C | 93.8
29 | COCCn1c(C)cc(C(=O)COC(=O)c2ccccc2Br)c1C | 94.1
30 | CC1(C)Oc2cc3oc(-c4cc(O)cc(O)c4)cc3cc2CC1O (stereo not given) | 94.6
31 | Nc1nc(CCl)nc(Nc2cccc3ccccc23)n1 | 100
32 | CCCC(=O)N1CCCC(c2cc(C(=O)Nc3ccccc3)no2)C1 (stereo not given) | 90.8
33 | COCCn1c(C)cc(C2=NNC(=NC3CC3)SC2)c1C | 101
34 | COC(=O)c1c(NC(=O)c2ccc([N+](=O)[O-])o2)sc2c1CCN(C(C)C)C2 | 99.1
35 | CCn1c(C)cc(C(=O)COC(=O)c2ccccc2[N+](=O)[O-])c1C | 99
36 | O=C(NC1CCCCC1)C(c1cccnc1)N(C(=O)CCl)c1cccc(Cl)c1 (stereo not given) | 102
37 | Cc1ccc2sc(N(CCCN(C)C)C(=O)c3ccc(S(=O)(=O)N4CCc5ccccc5C4)cc3)nc2c1C | 74.5
38 | O=C(CCl)N1N=C(c2ccco2)CC1c1cccs1 (stereo not given) | 99.3
39 | N/C(=N\OC(=O)c1ccccc1)C(C(=O)NOC(=O)c1ccccc1)C1CCCCC1 (stereo not given) | 102
40 | O=C(CCl)Nc1cccc(-c2cnc3ccccc3n2)c1 | 98.6
41 | CCOc1cccc2sc(N(CCCN(C)C)C(=O)c3ccc(S(=O)(=O)N(C)Cc4ccccc4)cc3)nc12 | 101
42 | COc1ccccc1N(C(=O)CCl)c1cn(C(C)=O)c2ccccc12 | 102

System: not listed separately
Experiment: NFkB reporter suppression in cystic fibrosis bronchial cells – cell-based, uHTS hits, panel, cytotoxicity readout, dose response (AID 624344)
Conditions: CF bronchial epithelial cells, PAF-induced NFkB reporter inhibition, with PAF, run 1; at 79 µM (top of the series) unless noted

Row | Compound | inhibition
43 | CCOc1ccc(-n2cc(-c3ccccc3)c3c(N4CCOCC4)ncnc32)cc1 | 112%
44 | O=S1(=O)CCC(NC(=S)SCCOc2ccccc2)C1 (stereo not given) | 99.3%
45 | CCOC(=O)[C@@H]1[C@H]2COc3ccc(Br)cc3[C@H]2N2C(=O)N(c3ccc(C)cc3)C(=O)[C@]12C | 14.6%
46 | CCOc1cccc(-c2nnc3sc(C4CCCCC4)nn23)c1 | 102%
47 | c1ccc2c(-c3cncc4ccccc34)cncc2c1 | 110%
48 | COc1cccc(C(=O)N2C(C(C)C)COc3cc(Br)ccc3S2(=O)=O)c1 (stereo not given) | 118%
49 | COc1ccc(-c2cc(NC=O)c3ncc(-c4ccc(OC)c(OC)c4)n3c2)c(OC)c1 | 95.1%
50 | CC(C)(CO)CNc1ccn2nccc2n1 | 114%
51 | COc1ccccc1-c1cc(NC=O)c2ncc(-c3ccc(F)cc3)n2c1 | 97.7% [at 39.5 µM]
52 | Cc1cccc(N2CCN(C(=O)CCn3c(=S)[nH]c4cc5c(cc4c3=O)OCO5)CC2C)c1 (stereo not given) | 109%
53 | COc1ccc2cc3c(N)nn(C(=O)c4ccccc4[N+](=O)[O-])c3nc2c1 | 101%
54 | Cc1[nH]nc2c1-c1nc3ccccc3nc1C(C)(C)C2 | 113%
55 | CS(=O)(=O)c1ncc(Cl)c(C(=O)Nc2ccc(OC(F)F)cc2)n1 | 91.4%
56 | CC(C)(C)c1nc(NC(=O)Nc2ccccc2)sc1Br | 107%
57 | COc1ccc(-c2cc(=O)oc3c(C)c(O)ccc23)cc1 | 94.8%
58 | CCOC(=O)C1=C(C)Nc2ccccc2N=C1NC(=O)c1oc2ccccc2c1COC | 90.5%
59 | CC1CCc2sc3ncnc(N4CCOCC4)c3c2C1 (stereo not given) | 112%
60 | Clc1ccc(-c2csc3ncnc(N4CCc5ccccc5C4)c23)cc1 | 103%
